Hit rate of the full screen: of about 16,000 compounds, about 4,000 (25%) were called active. Not shown: some 26% with an inconclusive outcome. The call rests on the fitted dose curve; in most records, active means well fitted curve in the direction sought with a large enough effect; inconclusive means small, poorly fitted or top-dose-only effect, or effect the other way; inactive means no such curve, though single readings can be large or run the other way. These entries were drawn from the full list. Numbered stars: 1 amine (or outer) side, 2 acyl side, 3 side chain; on linkers, the order of the positions; unused ones are H or OH. Bridge positions count the residues as written; N and C are the ends. Square brackets hold non-standard residues; d marks the D form. Peptide text beside a SMILES is read from it. I, II: the chains in the order shown. Actinocin(9to1) = Cc1c2oc3c(C)ccc(C(=O)[*:1])c3nc-2c(C(=O)[*:2])c(N)c1=O; aThr = C[C@H](O)[C@H](N)C(=O)O; NMeV = CN[C@H](C(=O)O)C(C)C; Sar = CNCC(=O)O
Target: Cytochrome P450 2C9 (Homo sapiens) (UniProt P11712)
Assay: Cytochrome panel assay with activity outcomes
Settings: recombinant CYP, pro-luciferin dealkylation, luminescence, p450-cyp2c9; series mostly up to 57.1 µM
On the % scale 0 is the no-effect control and ±100 the full control effect.

Cytochrome P450 2C9 (Homo sapiens), sequence (P11712 whole entry, looked up): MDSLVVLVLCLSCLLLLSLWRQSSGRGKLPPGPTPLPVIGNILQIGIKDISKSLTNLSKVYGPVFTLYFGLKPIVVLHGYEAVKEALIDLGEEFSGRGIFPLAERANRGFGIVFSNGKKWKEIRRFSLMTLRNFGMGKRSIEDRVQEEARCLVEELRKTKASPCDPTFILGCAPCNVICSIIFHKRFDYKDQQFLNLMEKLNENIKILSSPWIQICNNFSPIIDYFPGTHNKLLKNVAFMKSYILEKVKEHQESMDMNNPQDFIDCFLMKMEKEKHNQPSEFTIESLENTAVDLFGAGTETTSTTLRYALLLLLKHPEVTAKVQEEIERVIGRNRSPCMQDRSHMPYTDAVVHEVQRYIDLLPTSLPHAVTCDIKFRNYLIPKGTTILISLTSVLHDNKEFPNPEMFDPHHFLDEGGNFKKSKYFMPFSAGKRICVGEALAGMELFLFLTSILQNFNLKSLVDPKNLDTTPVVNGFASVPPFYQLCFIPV

AC50, active:
COc1ccc(NC(C)=O)cc1NC(=O)CN1CCN(C2c3ccccc3-c3ccccc32)CC1 10 µM
O=C(c1cccc(F)c1)N1CCC2(CCCN(c3ccc(-c4ccccc4)cc3)C2)CC1 15.8 µM
O=C(c1cccc(F)c1)N1CCC2(CCCN(c3ccccc3)C2)CC1 10 µM
COC(=O)[C@@]1(Cc2ccc(F)cc2)[C@H]2c3cc(C(=O)N4CCCC4)n(CCc4ccc(O)c(O)c4)c3C[C@H]2CN1C(=O)c1ccccc1 3.16 µM
COc1cccc([C@@H]2Oc3ccc(OC)cc3/C(=N/OC[C@@H](C)[C@H](OCc3ccccc3)C(C)C)[C@@H]2O)c1 3.98 µM
COc1cccc(Cn2nnc3c(=O)[nH]c(C4CCCN(C(=O)c5ccccc5Cl)C4)nc32)c1 (centres undefined) 5.01 µM
N#Cc1ccc(-c2ccccc2)nc1SCC(=O)c1cccc(Cl)c1 2 µM
CCCC/C=C/C(NC(=O)c1ccccc1)c1ccccc1 (centres undefined) 10 µM
CCOC(=O)COc1cc(OCC(=O)OCC)c2c(=O)cc(-c3ccccc3)oc2c1 8.91 µM
COc1cccc(NC(=O)c2oc3ccccc3c2NC(=O)c2ccc3c(c2)OCO3)c1 3.55 µM
NC(=O)c1ccc(C2SCC(=O)N2Cc2ccccc2)cc1 (centres undefined) 12.6 µM
CC1(C)CC(=O)c2c(Cc3ccccc3)n[nH]c2C1 14.1 µM
CCCC[C@@H]1C[C@H]1C(NC(=O)c1ccco1)c1ccc(C(=O)OC)cc1 (some centres undefined) 0.794 µM
CCCCCN1CC(O)=C(c2nc(-c3ccc(Cl)cc3)cs2)C1=N 0.631 µM
O=c1c(-c2ccc(Cl)cc2)nc2cnc(N3CCNCC3)nc2n1Cc1cccs1 20 µM
CCN(CC)C(=O)Cn1cc(/C=C(\C#N)C(=O)N2CCN(c3ccccc3)CC2)c2ccccc21 3.55 µM
O=C1CCCN1c1ccc(S(=O)(=O)Oc2cccc(Cl)c2)cc1[N+](=O)[O-] 11.2 µM
Cc1nn(Cc2c(Cl)cccc2Cl)c(C)c1NC(=O)c1cnn2c(C(F)F)cc(-c3ccccc3)nc12 1.26 µM
CCOc1ccc(NC(=S)N(Cc2ccc(Cl)cc2)Cc2ccco2)cc1 10 µM
COc1ccccc1CNc1nc(-c2cccnc2)nc2ccccc12 1 µM
c1cc(-c2sc(-c3ccncc3)c(-c3ccncc3)c2-c2ccncc2)ccn1 2 µM
CCCCCCC1CC(C)(/C(C)=N/NC(N)=O)OC1=O (centres undefined) 22.4 µM
Cc1ccc(/C=C/C(=O)N2CC(C)CC(C)C2)o1 (centres undefined) 15.8 µM
CC1CCc2c(C(=O)Nc3nccs3)csc2C1 (centres undefined) 3.16 µM
COc1cccc(Cn2c(=O)c(CCc3ccccc3)nc3cnc(N(C)C)nc32)c1 10 µM
S=C1SCN(CCN2CCOCC2)CN1Cc1ccccc1 12.6 µM
Cc1cc(C(=O)N[C@H](c2ccccc2)[C@@]2(C)C[C@@H]2[C@@H](C)C(=O)Nc2ccc3ccccc3c2)n(C)n1 7.94 µM
COc1ccc2c(c1)OC1=C(C(=O)CCC1)C2C1=C(O)CCCC1=O (centres undefined) 22.4 µM
CCOC(=O)CSc1cc(=O)n(C)c2cc(Cl)ccc12 14.1 µM
Cc1cc(SCC(=O)c2ccc(Br)cc2)cc(C)[o+]1 2.51 µM
O=C(c1cc(C(F)(F)F)cc(C(F)(F)F)c1)N1CCC2(CC1)CN(c1ccncc1)C2 3.98 µM
O=C(N/N=C/c1ccncc1)c1cc([N+](=O)[O-])cc([N+](=O)[O-])c1O 0.0631 µM
Clc1ccc(CC[C@H](Cn2ccnc2)Sc2c(Cl)cccc2Cl)cc1 0.0126 µM
Cc1ccc(C(=O)N2CCN(c3ccc(C(F)(F)F)cn3)CC2)cc1 15.8 µM
COc1cc(/C=C(/C#N)c2nc3ccccc3[nH]2)ccc1Oc1ncccc1[N+](=O)[O-] 2 µM

AC50, inactive:
N[C@H](C(=O)O)c1cc(O)cc(O)c1
COc1ccc(-c2nnc(-c3cccnc3)o2)cc1
COc1ccc(C)cc1NC(=O)CSc1nnc(-c2ccc(OC)c(OC)c2)n1N
O[C@H](CN1CCN(c2cccc(Cl)c2)CC1)C(c1ccccc1)c1ccccc1
CC(=O)N[C@@H](Cc1c[nH]c2ccccc12)C(=O)OCc1cc(C(F)(F)F)cc(C(F)(F)F)c1
COc1ccc(-c2nc3cnc(N4CCOCC4)nc3n(CCc3ccccc3)c2=O)cc1
O=C1Cc2c([nH]c3ccc(Br)cc23)-c2ccccc2N1
COC(=O)C(C(=O)OC)C(C[N+](=O)[O-])c1ccc(OC)c(OC)c1 (centres undefined)
O=C(c1ccco1)N1CCC[C@@]2(CCN(Cc3nccs3)C2)C1
CC(C)c1ccc(Cn2ccc3c4c(N)nc(NC5CC5)nc4ccc32)cc1
COCCn1nc2cc(C(=O)NCc3cc(C(F)(F)F)cc(C(F)(F)F)c3)ccc2c1OC
COc1ccccc1CN1CCCC2(CCNCC2)C1
Cc1cccn2c(=O)c(C=NCc3ccco3)c(Nc3ccc(SC(F)F)cc3)nc12
CC[C@@]1(O)C(=O)COc2c1cc1n(c2=O)Cc2c-1nc1cccc(C(C)C)c1c2[Si](C)(C)C
COc1ccc(C(=O)N2CCC[C@@]3(CCN(Cc4ccccc4)C3)C2)cc1
COc1cccc(Cn2c(=O)c(-c3cccc(C#N)c3)nc3cnc(N4CCN(C)CC4)nc32)c1
COc1ccc(-n2c(=O)c(CCc3ccccc3)nc3cnc(N4CCN(C)CC4)nc32)cc1
CC(C)NC[C@H](O)c1ccc2ccccc2c1
COc1c2occc2c(OC)c2c(=O)cc(C)oc12
C=C1C(=O)O[C@@H]2[C@@H]1CC/C(C)=C\CC[C@@]1(C)O[C@H]21
COc1ccc(NC(=O)NCc2cccn2C)c(OC)c1
CCc1ccc(NC(=O)c2cc(C(C)C)on2)cc1
CCn1ccnc1C[C@@H]1COc2ccccc2O1
CCOC(=O)C1=C[C@@]2(CC)CCCN3CCc4c(n1c1ccccc41)[C@H]32
O=C(NC[C@@H](O)CO)c1c(I)c(C(=O)NC[C@@H](O)CO)c(I)c(N(CCO)C(=O)CO)c1I
Cc1cc(C)cc(Oc2coc3cc(OC(=O)c4cccs4)ccc3c2=O)c1
Cc1c2oc3c(C)ccc(C(=O)N[C@@H]4C(=O)N[C@@H](C(C)C)C(=O)N5CCC[C@@H]5C(=O)N(C)CC(=O)N(C)[C@@H](C(C)C)C(=O)O[C@H]4C)c3nc-2c(C(=O)N[C@@H]2C(=O)N[C@@H](C(C)C)C(=O)N3CCC[C@@H]3C(=O)N(C)CC(=O)N(C)[C@@H](C(C)C)C(=O)O[C@H]2C)c(N)c1=O (I: [aThr]V[dP][Sar][NMeV] / II: [aThr]V[dP][Sar][NMeV]; ester I:1-I:C, II:1-II:C; linker I:N-II:N via Actinocin(9to1))
Cc1cc(N)n(-c2ccccc2)n1
COc1ccc2cc(C#N)c(SCC(=O)NNC(=O)Cc3ccccc3)nc2c1
CCOc1ccc(CNC(=O)C2CC(=O)N(C3CCCC3)C2)cc1OC (centres undefined)
CCCC(=O)Nc1nnc(CCN2CCCCC2)s1
COc1ccc(-c2nc3cnc(N(C)C)nc3n(C[C@H]3CCCO3)c2=O)cc1
Cc1ccc(C)c(S(=O)(=O)NC(C)C(=O)Nc2ccc(-c3nc4ccccc4s3)cc2)c1 (centres undefined)
COC(=O)C1(Cc2ccccc2)C=C2C(=C(C)C(=O)C2C)CN1 (centres undefined)
NNc1nncc2ccccc12
COCCNC(=O)C(c1ccc(C)o1)N(CC1CCCO1)C(=O)Cn1nnc2ccccc21 (centres undefined)
O=C(O)[C@@H]1[C@@H]2C[C@H]3c4[nH]c5ccccc5c4CCN3C[C@@H]2CC[C@@H]1O
N=C(N)N1CCc2ccccc2C1
CCC(=O)O[C@@H]1[C@H](C)O[C@H](O[C@H]2[C@@H](N(C)C)[C@H](O)[C@@H](O[C@@H]3[C@@H](CC=O)C[C@@H](C)[C@@H](O)/C=C\C=C/C[C@@H](C)OC(=O)C[C@@H](OC(=O)CC)[C@H]3OC)O[C@H]2C)C[C@]1(C)O

activity, negative = inhibition, inactive:
NNC(=O)c1ccc[n+](CCc2ccccc2)c1 -1.12% [at 11.4 µM]
Nc1ccc(S(=O)(=O)Nc2ccccn2)cc1 11.1% [at 25.6 µM]
COC(=O)Nc1nc2ccc(SC(C)C)cc2[nH]1 -5.69% [at 25.6 µM]
Nc1ccccc1C(=O)/C=C\c1ccc2c(c1)OCO2 -29.2% [at 11.4 µM]
O=C(Nc1ccc2oc(=O)c(C(=O)O)cc2c1)Oc1ccccc1 -10.6% [at 11.4 µM]
O=C(O)c1nnsc1COCc1ccccc1 -2.96% [at 11.4 µM]
CN(C)c1ccc(-c2cncnc2NCc2cccs2)cc1 -23.6% [at 2.29 µM]
C[N+](C)(C)CCCSc1nc2ccccc2[nH]1 3.61% [at 11.4 µM]
O=C(O)c1c[nH]c2cc(OCc3ccccc3)ccc2c1=O -11.1% [at 11.4 µM]
CO[C@H]1COC(=O)C/C=C\[C@@H](C)[C@H](OC)COC(=O)[C@H]2CCCN2C(=O)C/C=C\[C@@H]1C 12.3% [at 11.4 µM]
NC(=O)Nc1n[nH]c(-c2ccccc2)n1 -4.69% [at 11.4 µM]
OCCCNc1ncnc2[nH]ncc12 -4.6% [at 11.4 µM]
c1cncc(-c2ccc3ncnc(NCCN4CCOCC4)c3c2)c1 23.6% [at 2.29 µM]
Cc1ccccc1-c1cc(NCc2cccnc2)ncn1 -13% [at 2.29 µM]
O=C(O)C(=O)/C=C(\O)c1ccc(Br)cc1 -19.1% [at 11.4 µM]

— PubChem BioAssay AID1851 (National Center for Advancing Translational Sciences (NCATS), 2009)
